Results filed as inconclusive are left out. Active and inactive are the calls of the source. Unless noted, the call rests on the fitted dose curve; in most records, active means well fitted curve in the direction sought with a large enough effect in the repeat runs; inconclusive means weak or mixed curves; inactive means no such curve, though single readings can be large; an effect the other way counts as inactive or inconclusive.
Tests used:
[1] = qHTS assay to identify small molecule HDAC inhibitors (AID 1259364);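 further: wild-type HCT-116 cells with endogenous class I/II HDAC activity; top concentration of the series differs between compounds; nearly all actives have a fitted effect of over 45% in size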
How it was run: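 Read-out: luminescence of HDAC-Glo I/II reagent, 30 min RT, reflecting class I/II deacetylase activity in whole HCT-116 cells pre-exposed 2 h to DMSO-dissolved compounds.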

[2] = qHTS assay to identify small molecule HDAC inhibitors - cell viability counter screen (AID 1259365); further: series mostly up to about 92 µM; nearly all actives have a fitted effect of over 50% in size
How it was run: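 HCT-116 wild-type, overnight attachment; 2hr drug exposure, 37C; CellTiter-Glo luminescent ATP readout after 30min RT.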

[3] = qHTS assay to identify small molecule antagonists of the sonic hedgehog signaling (Shh) pathway - cell viability counter screen (AID 1259367); further: nearly all actives have a fitted effect of over 55% in size
How it was run: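 After a 4 hr settling period, 3T3 Gli1-Luc cells were treated with DMSO-dissolved chemicals and conditioned medium, kept 24 hr at 37C in 5% CO2, and assayed for viability by CellTiter-Fluor fluorescence following 1 hr reagent incubation.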

[4] = qHTS assay to identify small molecule agonists of the sonic hedgehog signaling (Shh) pathway (AID 1259368; calls by dose curve;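 further: NIH/3T3-derived 3T3Gli1-Luc cells carrying a stable Gli1-driven firefly luciferase reporter; series mostly up to about 92 µM; nearly all actives have a fitted effect of over 15% in size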)
How it was run: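 A Gli1 transcriptional response element controlled firefly luciferase in 3T3Gli1-Luc cells. Compounds and a positive control were added 4 hr after plating, and cells were incubated a further 24 hr at 37 C before luminescence detection.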

[5] = target: Estrogen receptor beta (Homo sapiens) (UniProt Q92731); experiment: qHTS assay to identify small molecule agonists of the estrogen receptor beta (ER-beta) signaling pathway (AID 1259377; active means well fitted activation curve with a large enough effect in the signal ratio in the repeat runs, not every such curve was filed as active; the % refers to the signal ratio)
How it was run: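 qHTS in ER-beta-UAS-bla HEK293T cells: 6 hr settling, then 16 hr compound at 37C, then LiveBLAzer substrate 2 h at RT before fluorescence reading.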

[6] = target: Estrogen receptor beta (Homo sapiens) (UniProt Q92731); experiment: qHTS assay to identify small molecule antagonists of the estrogen receptor beta (ER-beta) signaling pathway (AID 1259378; active means well fitted inhibition curve with a large enough effect in the signal ratio in the repeat runs, not every such curve was filed as active; the % refers to the signal ratio)
How it was run: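 ER-beta-UAS-bla HEK293T (GripTite) cells in 2% charcoal-stripped FBS medium were preincubated 6 hr at 37C, dosed with compound, then stimulated with 1 nM E2 (final) for 16 hr; beta-lactamase reporter read by B/G FRET fluorescence after 2 hr substrate loading.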

[7] = qHTS assay to identify small molecule agonists of the estrogen receptor beta (ER-beta) signaling pathway - cell viability counter screen (AID 1259380); further: nearly all actives have a fitted effect of over 30% in size
How it was run: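 CellTiter-Glo read, 30 min RT, same wells as bla assay; cells ER-beta-UAS-bla HEK293T; 16 hr compound, 37C; medium 2% charcoal-stripped FBS.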

[8] = qHTS assay to identify small molecule antagonists of the sonic hedgehog signaling (Shh) pathway (AID 1259369; calls by dose curve; further: nearly all actives have a fitted effect of over 45% in size)
How it was run: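 For antagonist detection, the reporter line received test compounds together with conditioned medium, incubated 24hr at 37 C, 5% CO2, then luminescence was recorded following 30min room-temperature luciferase reagent incubation.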

[9] = qHTS assay to identify small molecule agonists of the androgen receptor (AR) signaling pathway in the presence of an antagonist - cell viability counter screen (AID 1259379);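 further: MDA-kb2 human breast cancer cells carrying an MMTV luciferase reporter; series mostly up to about 92 µM; nearly all actives have a fitted effect of over 25% in size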
How it was run: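 Seed MDA-kb2 at 3,000 cells/well; incubate 5 hr, 37C, 0% CO2. Add nilutamide to 3.0uM final, then pin compounds at 15 concentrations. Incubate 16 hr. Add CellTiter-Fluor at 15 hr, read fluorescence after 1 hr.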

[10] = qHTS assay to identify small molecule agonists of the sonic hedgehog signaling (Shh) pathway - cell viability counter screen (AID 1259366); further: nearly all actives have a fitted effect of over 50% in size
How it was run: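 Compounds in DMSO were pin-transferred onto 3T3 Gli1-Luc cells that had settled 4hr; plates then stood 24hr at 37C and 5% CO2. One hour before the end, CellTiter-Fluor was added and fluorescence recorded.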

Measured: Potency

Sequence of Estrogen receptor beta (Homo sapiens) (Q92731 whole entry, looked up): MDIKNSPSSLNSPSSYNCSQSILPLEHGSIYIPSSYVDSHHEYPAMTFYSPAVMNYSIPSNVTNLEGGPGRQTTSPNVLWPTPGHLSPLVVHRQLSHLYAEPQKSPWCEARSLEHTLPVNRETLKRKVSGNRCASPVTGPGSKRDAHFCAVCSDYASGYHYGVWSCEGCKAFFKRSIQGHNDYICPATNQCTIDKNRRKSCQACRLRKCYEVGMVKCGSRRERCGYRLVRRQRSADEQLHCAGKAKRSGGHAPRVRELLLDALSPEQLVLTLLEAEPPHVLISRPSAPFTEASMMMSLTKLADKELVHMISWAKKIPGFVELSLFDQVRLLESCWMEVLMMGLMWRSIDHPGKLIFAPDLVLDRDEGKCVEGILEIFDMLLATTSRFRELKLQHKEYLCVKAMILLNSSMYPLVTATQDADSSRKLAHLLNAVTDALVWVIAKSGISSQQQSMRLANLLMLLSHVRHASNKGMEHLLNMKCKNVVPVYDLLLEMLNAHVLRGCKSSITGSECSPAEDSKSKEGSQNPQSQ

CC1(C)O[C@H]2CC(=O)OC[C@]23[C@H]2CC[C@@]4(C)[C@H](c5ccoc5)OC(=O)[C@H]5O[C@]54[C@]2(C)C(=O)C[C@@H]13
not listed: [8] | [9] | [10]
inactive: all other assays above

c1ccc(-c2nn[nH]n2)cc1
not listed: [10]
inactive: all other assays above

COC(=O)c1cc(Cl)cc(Cl)c1
not listed: [10]
inactive: all other assays above

OC[C@@H](O)C(O)[C@@H](O)CO (some centres not stated)
inactive: [1] | [2] | [3] | [4] | [7]

CC1=C(O)C(=O)C(C)O1 (configuration not stated)
not listed: [5] | [9] | [10]
inactive: all other assays above

C=CCN1C[C@H](C(=O)N(CCCN(C)C)C(=O)NCC)C[C@@H]2c3cccc4[nH]cc(c34)C[C@H]21
not listed: [6] | [9] | [10]
inactive: all other assays above

CCN(CC)CCN
not listed: [3] | [7] | [10]
inactive: all other assays above

CC(=O)O[Si](C)(OC(C)=O)OC(C)=O
not listed: [9] | [10]
inactive: all other assays above

COc1cc(OC)nc(O[C@H](C(=O)O)C(OC)(c2ccccc2)c2ccccc2)n1
not listed: [5] | [10]
inactive: all other assays above

O=C[O][Al]([O]C=O)[O]C=O
inactive: [1] | [2] | [3] | [4] | [8] | [7]

C/C(CC(C)C)=N\O
not listed: [2]
inactive: all other assays above

CCC/C=C(\C=O)CC
not listed: [5] | [10]
inactive: all other assays above

CC(S)C(C)S (configuration not stated)
not listed: [5] | [10]
inactive: all other assays above

OCC(O)CN1CCN(c2ccccc2)CC1 (configuration not stated)
not listed: [5] | [6] | [10]
inactive: all other assays above

OCC1CCC(CO)CC1 (configuration not stated)
not listed: [8] | [10]
inactive: all other assays above

CCOC(=O)CC1(C)OCC(C)O1 (configuration not stated)
not listed: [10]
inactive: all other assays above

CC1(C)[C@H]2CC[C@](C)(C2)[C@H]1O
not listed: [2] | [5] | [9]
inactive: all other assays above

C[C@@H](O)C(=O)O
inactive: [1] | [3] | [4] | [8] | [9] | [7]

COC(=O)CCCCC(CCSS/C(CCO)=C(\C)N(C=O)Cc1cnc(C)nc1N)SC(C)=O (configuration not stated)
not listed: [2] | [8]
inactive: all other assays above

C/C=C(\C)C(C)=O
inactive: [1] | [10] | [4] | [7]

Cc1cc(C)c(C(=O)O)c(C)c1
not listed: [2]
inactive: all other assays above

CN1CCOC(c2ccccc2)c2ccccc2C1 (configuration not stated)
not listed: [2] | [3] | [10]
inactive: all other assays above

CCCCOCC(C)O (configuration not stated)
not listed: [2] | [5] | [6]
inactive: all other assays above

Cc1ccc(C)c([N+](=O)[O-])c1
not listed: [2] | [8] | [9]
inactive: all other assays above

CCCCCCC1(C)CCC(=O)O1 (configuration not stated)
inactive: [1] | [10] | [4] | [8] | [7]

From PubChem BioAssay (Tox21)
